# Experimental data as given in PubChem BioAssay AID1259415 (National Center for Advancing Translational Sciences (NCATS), 2018).
# The whole screen tested about 410,000 compounds, of which about 18,000 (4.4%) were called active. Another 7% or so got no clear call; they are omitted. Rule as the data show it: active = activity change below about -60%; inconclusive = no clear call, values can overlap the other calls; inactive = above about -39%. This excerpt belongs to a sample that is enriched for actives.
# Assay: qHTS Assay for inhibitors of the human cytomegalovirus (HCMV)
# Conditions: HFF cells, HCMV-luciferase reporter, 72 h; at 57.5 µM; stronger effect = lower value
# Outline: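 Luciferase read-out from HCMV-luciferase-infected HFFs (MOI 1 PFU/cell) 72 h post infection at 37C; compounds added after 16 h cell attachment; activity normalized between buffer-only basal and Salinomycin (10uM) inhibitor controls.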
# % is scaled to controls: 0 for no effect and ±100 for the full control effect.
row,Compound,"activity change, negative = inhibition"
1,O=C(CSc1cccc[n+]1[O-])NCCCc1ccccc1,-39.5% (inactive)
2,CC1(C(=O)NS(=O)(=O)c2ccccc2)CCN1C(=O)C/C=C/c1ccccc1 (stereo unspecified),19.5% (inactive)
3,CCOC(=O)C1=C(C)NC(C)=C(C(=O)OCC)C1C1=COCCO1,42.6% (inactive)
4,CC(OC(=O)CN1C(=O)C2CCCCC2C1=O)C(=O)Nc1ncc(Cl)cc1Cl (stereo unspecified),22.5% (inactive)
5,CC(C)c1ccc(NC(=O)C2CCN(c3nc(-c4ccc(C(C)C)cc4)no3)CC2)cc1,-71.9% (active)
6,Cc1ccc(NC2=C(c3ccc(C(F)(F)F)cc3)C(=O)c3ccccc32)cc1F,-26.8% (inactive)
7,CCCCNC(=O)C1CCCN(c2nnc(C)c3c(C)n(-c4ccc(Cl)cc4)nc23)C1 (stereo unspecified),-6.23% (inactive)
8,Cc1nn(-c2ccccc2)c(C)c1NC(=O)COc1ccc(Cl)cc1Cl,-98.7% (active)
9,CC1Cc2ccccc2N1S(=O)(=O)c1cccc(C(=O)NCC(c2ccco2)N2CCCC2)c1 (stereo unspecified),-24% (inactive)
10,Cc1cccc(NC(=O)CSc2nc(-c3ccco3)cc(C(F)(F)F)n2)c1C,1.83% (inactive)
11,COc1ccc(C)cc1S(=O)(=O)Nc1cc2c3c(c1)CCC(=O)N3CCC2,0.474% (inactive)
12,COc1ccc(N(CC(=O)N/N=C/c2cccs2)S(=O)(=O)c2ccc(OC)c(OC)c2)cc1,3.94% (inactive)
13,Clc1ccc(Cn2ncc3c(NCc4cccnc4)ncnc32)cc1,-72.2% (active)
14,COc1ccc(CCNC(=O)c2ccc3c(c2)nc(C)n3-c2ccc(Br)cc2)cc1OC,-16.1% (inactive)
15,Cc1cccc(NC(=O)CN(c2ccc(C(C)C)cc2)S(=O)(=O)c2c(C)nn(C)c2C)c1C,-17.9% (inactive)
16,COc1ccc(-c2csc(-c3c(N)c(C(=O)c4ccc(OC)c(OC)c4)n4ccccc34)n2)cc1,9.65% (inactive)
17,Cc1ccc(/C=N/NC(=O)C(NC(=O)c2ccccc2)c2n[nH]c(=O)c3ccccc23)cc1 (stereo unspecified),19.8% (inactive)
18,O=[N+]([O-])c1cc(S(=O)(=O)Nc2cccc(Cl)c2)ccc1N=Nc1c(O)[nH]c2ccccc12,-78.2% (active)
19,Cn1c(=O)c2c(SCC(=O)NCC3CCCO3)nc(-c3ccccc3F)nc2n(C)c1=O (stereo unspecified),-4.16% (inactive)
20,O=C(CSc1cn(CC(=O)N2CCOCC2)c2ccccc12)Nc1ccccc1,19.2% (inactive)
21,CCC(=O)c1ccc(OCC(O)CN2C(=O)NC(C)(C)C2=O)cc1 (stereo unspecified),-18.3% (inactive)
22,Cc1ccc2[nH]c(=O)c(CN3CCCCC3)c(-c3ccccc3)c2c1,11.7% (inactive)

row,Compound,"activity change, negative = inhibition"
1,CCOC(=O)C1(C(F)(F)F)N=C(N(C)C)OC(N(C)C)=N1,9.94% (inactive)
2,Cc1ccc(OCC(=O)N2CCN(C(=O)c3cccnc3)CC2)cc1,-12.6% (inactive)
3,CCCC(NCC(=O)Nc1ccccc1C(=O)NC1CC1)c1ccccc1 (stereo unspecified),-16.1% (inactive)
4,COc1ccc(-c2nnc(SCC(=O)Nc3ccccc3C)o2)cc1OC,45.3% (inactive)
5,COc1ccc(CNS(=O)(=O)c2cc(Br)ccc2Br)cc1,-5.85% (inactive)
6,CC(C)CN(CC(C)C)C(=O)CN1c2cccc3cccc(c23)S1(=O)=O,51.7% (inactive)
7,CCc1ccc(CNCc2c(C(=O)O)n(Cc3ccc(F)cc3Cl)c3cc(OC)ccc23)cc1,15.2% (inactive)
8,COc1ccc(-c2nc3sc(CCNS(=O)(=O)c4ccc(F)c(C)c4)c(C)n3n2)cc1,-32.9% (inactive)
9,CCOC(=O)CSC1=C(C#N)C(c2sccc2C)CC(=O)N1 (stereo unspecified),-85.4% (active)
10,Cc1cc(C)n(CC(=O)Nc2ccc([N+](=O)[O-])cc2)n1,-4.15% (inactive)
11,CCCCN(C)S(=O)(=O)c1ccc(C(=O)Nc2sc3c(c2C(N)=O)CC(C)(C)NC3(C)C)cc1,-1.57% (inactive)
12,O=C(CCC1N=C2c3ccccc3N=C(SCc3ccccc3F)N2C1=O)NCCc1ccccc1 (stereo unspecified),-29% (inactive)
13,O=C(Cc1ccc(F)cc1)N1CCN=C1SCc1cccc([N+](=O)[O-])c1,35.3% (inactive)
14,CCCC(=O)Nc1cc2nn(-c3ccccc3)nc2cc1C,123% (inactive)
15,COc1cc(C2NC(=O)NC(c3ccccc3)=C2C(C)=O)c(Br)cc1OCC(N)=O (stereo unspecified),-0.681% (inactive)
16,COc1ccc2c(c1)c(N1CCCC1=O)c(C(=O)Nc1ccccc1C(F)(F)F)n2C,-24.2% (inactive)
17,Cc1cccc(NC(=O)Nc2cccc(Oc3c(F)c(F)c(F)c(F)c3F)c2)c1,-76.5% (active)
18,CCCn1c(N)c(C(=O)CSc2nnc(Cc3cccs3)n2C2CC2)c(=O)[nH]c1=O,-9.71% (inactive)
19,Cc1ccc(CNS(=O)(=O)c2ccc(C(=O)N(C)C)s2)cc1,1.6% (inactive)
20,O=C(CSc1ccccn1)N1CCN(S(=O)(=O)c2ccc(Cl)cc2)CC1,-33.6% (inactive)
21,Clc1cccc(Cl)c1Cl,-15.9% (inactive)
22,Cc1nc2ccn(Cc3cccnc3)c(=O)c2cc1C(=O)N1CCN(c2ccccc2F)CC1,10.9% (inactive)

row,Compound,"activity change, negative = inhibition"
1,O=C1C(=O)N(c2ccccc2)c2ccccc21,43.2% (inactive)
2,CC1CCCC(C)N1C(=O)CN1CCN(c2nc(-c3ccc(F)cc3)cs2)CC1 (stereo unspecified),-63.2% (active)
3,COc1cc(C(=O)Nc2cc(C(F)(F)F)ccc2N2CCOCC2)ccc1O,37.5% (inactive)
4,CCNC(=O)CC1C(=O)N(c2ccc(F)cc2)C(=O)N1Cc1ccc(C)cc1 (stereo unspecified),-4.44% (inactive)
5,CCOc1ccc(NC(=O)c2c(NC(=O)Cc3ccccc3)sc3c2CCC(C)C3)cc1 (stereo unspecified),-34.6% (inactive)
6,CCOC(=O)c1c(-c2ccc(C)cc2)csc1/N=C(\C)C1=C(O)c2ccccc2C1=O,-62.8% (active)
7,CC(Sc1cccc[n+]1[O-])C(=O)Nc1cccc(S(=O)(=O)N2CCOCC2)c1 (stereo unspecified),28.7% (inactive)
8,CCN(CC)CCn1c(=S)[nH]c2ncccc2c1=O,-27.4% (inactive)
9,Cc1ccc(NC(=O)c2oc3ccc(S(=O)(=O)N4CCCCC4)cc3c2C)cc1Cl,-4.09% (inactive)
10,Cc1cc([N+](=O)[O-])ccc1NC1CCCC1,-71.6% (active)
11,CC(OC(=O)/C=C/c1ccccc1)C(=O)Nc1ccc(C(N)=O)cc1 (stereo unspecified),-26.6% (inactive)
12,COc1cc(C(=O)Nc2cc(C(F)(F)F)ccc2-n2cncn2)cc(OC)c1OC,-20% (inactive)
13,O=C(CSc1nc2ccccc2c(=O)n1-c1ccccc1F)N1CCOCC1,-17.8% (inactive)
14,O=C(CCl)Nc1cccc(CP(=O)(c2ccccc2)c2ccccc2)c1,-108% (active)
15,COc1ccc(N2CCN(C3=NS(=O)(=O)C(c4cccc(Br)c4)=C3C)CC2)cc1,-29.4% (inactive)
16,O=C(Nc1nnc(S(=O)(=O)N2CCCc3ccccc32)s1)c1cccc(F)c1,-22.4% (inactive)
17,CCc1ccc(N2C(=O)CN(S(=O)(=O)CC)CC2(C)C(=O)NC2CCCCC2)cc1 (stereo unspecified),0% (inactive)
18,Cc1cccc(C)c1-n1nnnc1C1C(=O)NC(=S)N1c1ccccc1 (stereo unspecified),26.7% (inactive)
19,CCc1ccc(CCC(=O)Nc2ccc(S(N)(=O)=O)cc2)o1,-16.8% (inactive)
20,O=C(C1CC1)N1N=C(c2ccc(Br)cc2)CC1(O)C(F)(F)F (stereo unspecified),10% (inactive)
21,c1ccc2c(c1)OCC(CNc1ncnc3nc[nH]c13)O2 (stereo unspecified),-61.6% (active)
22,N#Cc1cc([N+](=O)[O-])ccc1NCC1CCCO1 (stereo unspecified),11.1% (inactive)

row,Compound,"activity change, negative = inhibition"
1,Cc1ccc(-c2cn3cc([N+](=O)[O-])ccc3n2)cc1,-89.1% (active)
2,Cc1c(NC(=O)CSc2cccc3cccnc23)c(=O)n(-c2ccccc2)n1C,-83.5% (active)
3,COC(=O)C1=CN(c2c(C)cc(C)cc2C)C(N)=C(C#N)C1c1cccc(F)c1 (stereo unspecified),-18.9% (inactive)
4,COC(=O)[C@@H]1[C@@H](CO)[C@@H]2Cn3c(cccc3=O)[C@H]1N2CC1CCCC1,13.6% (inactive)
5,Cc1ccc(S(=O)(=O)NCc2nc3nc(C)cc(C)n3n2)cc1,14.6% (inactive)
6,COc1cccc(CN2CCc3nc(SCC(=O)Nc4ccccc4)[nH]c(=O)c3C2)c1,4.11% (inactive)
7,CC(=O)Nc1ccc(NC(=O)C(C)OC(=O)c2ccccc2C(=O)c2ccc(Cl)c([N+](=O)[O-])c2)cc1 (stereo unspecified),-83.7% (active)
8,O=S(=O)(c1cnccc1N1CCN(/N=C/c2ccc(Br)cc2)CC1)N1CCCCC1,-6.47% (inactive)
9,COc1cccc(CNC(=O)c2cc(=O)[nH]c3ccc(S(=O)(=O)N4CCCCC4)cc23)c1,0.829% (inactive)
10,COc1ccc(NC(=O)CCCN2C(=O)C(c3ccccc3)Oc3cccnc32)cc1 (stereo unspecified),37.1% (inactive)
11,COc1ccc(C)cc1NC(=O)c1[nH]c(C)c(C(C)=O)c1C,106% (inactive)
12,CNC(=O)c1ccc(-c2nc(CN3CCc4ccccc43)c(C)o2)cc1,18.4% (inactive)
13,CC1=C(C(N)=O)C(c2ccc3c(c2)OCO3)n2nc(-c3cccc(C)c3)nc2N1 (stereo unspecified),78% (inactive)
14,Cc1cc(C)c(C)c(S(=O)(=O)Nc2cccnc2)c1C,-18.7% (inactive)
15,CCN(CC)S(=O)(=O)c1ccc2c(c1)N(CC(=O)NCc1ccccc1)C(=O)CS2,-9.16% (inactive)
16,Cc1nnc(NCc2ccccc2)c2c1nnn2Cc1ccc(F)cc1,-5.95% (inactive)
17,CCN(CC)S(=O)(=O)c1ccc(C(=O)N2CCN(C3=NS(=O)(=O)c4ccccc43)CC2)cc1,-15.4% (inactive)
18,Cc1ccc2c(O)c(Cc3ccccc3)c(=O)[nH]c2n1,22% (inactive)
19,CC(C)c1nc(CNC(=O)CC2C(=O)NCCN2Cc2cccc(F)c2F)cs1 (stereo unspecified),12.4% (inactive)
20,COc1cccc(NC(=O)COC(=O)c2ccc3ccccc3n2)c1,78.4% (inactive)
